Data: PubChem BioAssay AID651930 (Southern Research Specialized Biocontainment Screening …, 2012)
A number with no mark means an inactive call. How the calls were made is not given here.

Test: Vero 76 cell cytotoxicity, dose response, cytotoxicity control for VEEV inhibitor project, set 9 (AID 651930)
Settings: Vero 76 cytotoxicity; series mostly up to 25 µM; viability: at the top concentration

Compound	viability
O=c1c2cc([N+](=O)[O-])ccc2nc(CN2CCNCC2)n1-c1ccccc1	96.2%
COc1ccc(Nc2nc(=O)c3cccnc3s2)cc1	91.2% [at 50 µM]
O=c1c2cc([N+](=O)[O-])ccc2nc(CN2CCNCC2)n1-c1ccsc1	84.1%
CN1CCN(C)C(=Nc2ccc(C#N)cc2C(=O)Nc2cccc(F)c2)C1	84.5% [at 50 µM]
CNCCN(C)Cc1nc2ccc(C#N)cc2c(=O)n1-c1ccccc1F	90.3% [at 50 µM]
